Assay [1] can be described thus: P. berghei load reduction in hepatocytes – cell-based, HepG2, luciferase luminescence, HepG2 viability, primary screen (AID 624349; in the data active means parasite load remaining mostly below about 12%, no sharp cut-off; inactive means mostly above about 10%;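 further: 100% = mean of DMSO negative control wells on the same plate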). As to conditions: P. berghei liver stage in HepG2, luciferase luminescence, concentration not given here; parasite load remaining: stronger effect = lower value; viability: measured here: HepG2 viability without parasites.
Assay [2] is described as follows: signal quenchers or enhancers, Cy5 substrate/SSB – biochemical, NIH Clinical Collection, E. coli SSB, artefact control for HCV NS3 helicase inhibitor project (AID 743268). As to conditions: Cy5-oligo bound E. coli SSB, fluorescence interference.
Assay [3] has as its system Hepatitis C virus NS3 helicase. Briefly: blockers of NS3h binding to DNA – biochemical, fluorescence polarization, NIH Clinical Collection, primary screen (AID 743270). The conditions noted are these: NS3 helicase binding to Cy5-dT15 DNA, stronger effect = higher value, concentration not given here. A general note: Polarisation of emitted light reports the rotation of a fluorescent probe.

For assay [4], the target named is Single-stranded DNA-binding protein (Escherichia coli (strain K12)) (UniProt P0AGE0). The assay can be described thus: SSB-ssDNA binding inhibitors – biochemical, fluorescence polarization, NIH Clinical Collection, counter-screen for HCV NS3 helicase inhibitor project (AID 743271; in the data active means inhibition above about 28%). As to conditions: E. coli SSB-DNA binding, stronger effect = higher value, concentration not given here.

Assay [5] is described as follows: compounds distorting NS3 helicase fluorescence signal – biochemical, NIH Clinical Collection, artefact control for HCV NS3 helicase inhibitor project (AID 743272).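 Further: HCV NS3 helicase with a Cy5 labelled single stranded DNA probe.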 The conditions noted are these: fluorescence interference counterscreen, HCV NS3 helicase assay; stronger effect = lower value. In general terms: A counterscreen serves to expose hits that act by an unwanted route or on another target.

Assay [6] can be described thus: Wnt pathway potentiators raising nuclear beta-catenin – imaging, WNT3A-conditioned medium, mouse C2C12, NPC library, primary screen (AID 1117326; in the data active means nuclear beta-catenin stimulation mostly above about 4.2%, no sharp cut-off; inactive means mostly below about 10%). The conditions noted are these: stronger effect = higher value.
Assay [7] can be described thus: stimulators of insulin release from INS-1E, primary screen, cell-based, 5 mM glucose, NPC library (AID 1117329;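 active means compound raises insulin release from rat beta cells at 5 mM glucose, no numeric limit stated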). The conditions noted are these: rat INS-1E insulin secretion, at 10 µM, stronger effect = higher value.
Assay [8] is described as follows: growth inhibition of GSK3B-pretreated HCT116 cells – cell-based, CellTiter-Glo, 0.2 to 20 µM (AID 1117336;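 active means compounds lowering colon cancer cell viability after pretreatment blocking the GSK3B kinase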). The conditions noted are these: HCT116 viability after GSK3B inhibitor, at 20 µM, stronger effect = higher value.
A short description of assay [9]: inhibition of endothelial tube formation, primary screen, imaging, VEGF stimulated, CD31 staining, tube area, NPC library (AID 1117340;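 active means compound that reduces growth-factor-driven endothelial tube area in a mixed cell culture, no cutoff stated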). The conditions noted are these: VEGF-stimulated ADSC/ECFC co-culture, at 10 µM, stronger effect = higher value.
Assay [10] in a line: GLP1 release stimulators, primary, NCI-H716, NPC library (AID 1117341;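 active means compound raises GLP1 secretion from the human gut endocrine cells, with no numeric limit stated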). The conditions noted are these: NCI-H716 cells, at 10 µM, stronger effect = higher value.
The nature of assay [11]: HCT116 colon cancer cell growth inhibition, primary screen, CellTiter-Glo luminescence, NPC library (AID 1117342;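 active means compounds that lower survival of HCT116 colon cancer cells in the luminescence readout, no numeric limit stated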). As to conditions: at 20 µM (top of the series). (In general: In ATP-based viability assays light output follows the ATP content of the culture.)
Assay [12] is described as follows: reduced SW480 viability measured with CellTiter-Glo, NPC library, primary (AID 1117343;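 active means compounds that lower viability of the colon cancer cells in the luminescence readout, with no numeric limit stated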). As to conditions: CellTiter-Glo luminescence; at 20 µM (top of the series).
Assay [13] is described as follows: NPC library primary testing for decreased DLD-1 cell viability via CellTiter-Glo (AID 1117346;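 active means compounds that lower survival of DLD-1 colon cancer cells in the luminescence readout, no cutoff given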). As to conditions: DLD-1 viability, CellTiter-Glo luminescence; at 20 µM (top of the series).
The target of assay [14] is 6-phosphogluconate dehydrogenase, decarboxylating (Homo sapiens) (UniProt P52209). Briefly: inhibition of human phosphogluconate dehydrogenase – biochemical, recombinant enzyme, NADPH absorbance, primary screen (AID 1159550;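 active means at least 20% inhibition of 6-phosphogluconate dehydrogenase activity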). As to conditions: recombinant 6PGD, NADPH absorbance 341 nm; at 10 µM; stronger effect = higher value.
Assay [15] is described as follows: viability loss with induced miR-34 in A549 – imaging, A549 dox-inducible miR-34, nuclei and caspase counts, primary screen (AID 1347080;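 active means compounds whose cell count with miR-34 switched on is under 0.7 times the count with it off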). The conditions noted are these: A549 miR-34 inducible, Hoechst nuclei count, 48 h.
Assay [16] addresses NAD(+) hydrolase SARM1 (Homo sapiens) (UniProt Q6SZW1). Briefly: blocking NAD cleavage by SARM1 SAM-TIR – cell lysate, NAD-Glo luminescence (AID 1508614;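 active means compound whose remaining NAD level is above about 45 nM, limit read from the data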). The conditions noted are these: SAM-TIR HEK293T lysate NADase, at 1 µM, stronger effect = higher value.
For assay [17], the target named is Mitogen-activated protein kinase 7 (Homo sapiens) (UniProt Q13164). Briefly: Gal4-ERK5 driven luciferase induction – cell-based, HTS, primary screen (AID 1508626;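 active means luciferase signal above three times the same-plate solvent-only control wells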;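 further: luciferase driven by Gal4-ERK5 fusion binding five Gal4 sites before minimal TATA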). The conditions noted are these: HeLa Gal4-ERK5 transactivation, 18 h, at 5 µM, stronger effect = higher value.
For assay [18], the system named is F380Y. The assay can be described thus: BK channel mutant inhibitors and activators – cell-based, U2OS BacMam, thallium flux, beta subunits, selectivity assay, profiling panel (AID 1259406;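 active means thallium flux through the channel raised or lowered by more than 3 SD from vehicle-only wells, actives on both sides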;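 further: initial slope of Thallos dye fluorescence rise after thallium is added; log ratio against the mean of 0.3% DMSO vehicle wells on the same plate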). The conditions noted are these: U2OS BacMam BK variants, at 30 µM.
The nature of assay [19]: MELAS cybrid and Rieske KO viability enhancers – cell-based, MELAS cybrids, Rieske KO mouse fibroblasts, CellTiter-Glo, primary screen (AID 1508586;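 active means mean z-score across replicates of 1.96 or higher in either the MELAS or the Rieske mutant cell line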;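 further: z relative to plate mean and SD of compound and empty wells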). The conditions noted are these: low glucose.
[20] abbreviates: stronger effect = lower value, cell number ratio, induced over uninduced.
The mark [21] stands for this setting: measured here: relative caspase fold change +Dox/-Dox.
Where [22] appears, read: measured here: total cells with miR-34 induction, stronger effect = lower value.
Setting [23] is: measured here: total cells without miR-34 induction.

Several values for one entry are separate records, joined by “and”; a condition that tells them apart may be missing. Equal entries are not always repeated. Activity calls are given as the source filed them. Unless noted, how the calls were made is not given here.

Mitogen-activated protein kinase 7 (Homo sapiens), sequence (Q13164 whole entry, looked up, the tested form may be a part): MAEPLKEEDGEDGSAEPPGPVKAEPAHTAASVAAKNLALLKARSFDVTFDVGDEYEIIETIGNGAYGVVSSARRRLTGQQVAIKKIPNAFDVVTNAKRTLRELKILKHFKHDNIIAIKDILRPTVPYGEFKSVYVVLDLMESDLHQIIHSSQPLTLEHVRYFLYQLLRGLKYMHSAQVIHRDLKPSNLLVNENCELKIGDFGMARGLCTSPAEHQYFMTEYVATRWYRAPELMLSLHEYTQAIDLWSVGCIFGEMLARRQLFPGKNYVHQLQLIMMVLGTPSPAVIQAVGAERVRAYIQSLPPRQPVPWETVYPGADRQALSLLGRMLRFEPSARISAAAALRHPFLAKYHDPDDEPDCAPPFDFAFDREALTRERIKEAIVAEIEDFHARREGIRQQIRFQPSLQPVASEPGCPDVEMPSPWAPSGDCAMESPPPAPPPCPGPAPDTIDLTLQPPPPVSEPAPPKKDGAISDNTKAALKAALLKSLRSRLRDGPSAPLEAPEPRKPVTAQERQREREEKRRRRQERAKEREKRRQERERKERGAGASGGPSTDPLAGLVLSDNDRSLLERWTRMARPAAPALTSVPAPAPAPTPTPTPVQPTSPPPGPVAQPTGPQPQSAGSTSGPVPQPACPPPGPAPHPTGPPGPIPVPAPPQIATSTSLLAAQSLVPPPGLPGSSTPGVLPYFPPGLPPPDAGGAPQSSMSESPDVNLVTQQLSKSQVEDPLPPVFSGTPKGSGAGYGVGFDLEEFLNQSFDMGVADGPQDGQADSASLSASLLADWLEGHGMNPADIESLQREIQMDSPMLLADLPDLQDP
6-phosphogluconate dehydrogenase, decarboxylating (Homo sapiens), sequence (P52209 whole entry, looked up): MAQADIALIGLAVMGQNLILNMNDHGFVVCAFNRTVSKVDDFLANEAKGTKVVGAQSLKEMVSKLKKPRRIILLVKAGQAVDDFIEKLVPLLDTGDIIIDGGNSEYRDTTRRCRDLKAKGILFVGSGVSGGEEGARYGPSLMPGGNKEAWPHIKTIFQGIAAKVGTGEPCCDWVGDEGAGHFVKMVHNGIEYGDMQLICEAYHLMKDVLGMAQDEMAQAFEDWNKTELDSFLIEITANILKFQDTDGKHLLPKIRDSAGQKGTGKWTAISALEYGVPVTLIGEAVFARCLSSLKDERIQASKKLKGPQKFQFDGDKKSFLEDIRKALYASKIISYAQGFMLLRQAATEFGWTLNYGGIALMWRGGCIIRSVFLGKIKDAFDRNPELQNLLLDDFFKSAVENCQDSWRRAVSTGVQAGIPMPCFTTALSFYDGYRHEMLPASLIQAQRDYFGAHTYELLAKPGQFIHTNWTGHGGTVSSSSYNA
NAD(+) hydrolase SARM1 (Homo sapiens), sequence (Q6SZW1 whole entry, looked up, the tested form may be a part): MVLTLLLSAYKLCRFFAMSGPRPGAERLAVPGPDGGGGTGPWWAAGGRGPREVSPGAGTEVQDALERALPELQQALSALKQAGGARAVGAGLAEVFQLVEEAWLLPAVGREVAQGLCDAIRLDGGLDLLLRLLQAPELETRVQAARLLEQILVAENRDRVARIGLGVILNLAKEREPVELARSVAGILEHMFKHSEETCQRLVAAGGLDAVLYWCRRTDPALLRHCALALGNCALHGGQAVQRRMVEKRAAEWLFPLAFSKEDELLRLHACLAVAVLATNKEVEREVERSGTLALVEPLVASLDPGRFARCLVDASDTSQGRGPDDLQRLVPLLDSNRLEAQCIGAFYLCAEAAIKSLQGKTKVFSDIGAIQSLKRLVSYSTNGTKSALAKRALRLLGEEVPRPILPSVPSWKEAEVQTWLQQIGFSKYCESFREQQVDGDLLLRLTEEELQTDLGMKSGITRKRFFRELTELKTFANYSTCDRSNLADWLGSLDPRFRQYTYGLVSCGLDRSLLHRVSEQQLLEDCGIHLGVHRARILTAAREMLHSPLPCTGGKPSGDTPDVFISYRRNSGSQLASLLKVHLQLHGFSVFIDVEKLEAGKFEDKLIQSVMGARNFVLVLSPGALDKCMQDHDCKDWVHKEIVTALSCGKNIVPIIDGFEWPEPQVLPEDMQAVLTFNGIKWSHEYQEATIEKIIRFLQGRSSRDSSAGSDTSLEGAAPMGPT

As usually defined, the viability is a read-out of living cells in per cent, often relative to untreated cells. As usually defined, the inhibition is the drop in the measured response relative to a control, in per cent. With `CCCCCCCCCCC[C@@H](C[C@@H]1OC(=O)[C@H]1CCCCCC)OC(=O)[C@H](CC(C)C)NC=O`, the parasite load remaining in [1] is 74.9% (inactive). For the same compound, in [1], the viability stood at 74.1%. Also, the fluorescence ratio is 1.04 (inactive) in assay [2] and 0.95 (inactive) in assay [5]. The figures for the inhibition in [3], in [4] and in assay [14] were -7.52% (inactive), -0.1% (inactive) and -8.26% (inactive), respectively. The nuclear beta-catenin stimulation in [6] (at 10 µM) is 2.8% (inactive); in assay [6] (stimulation, at 2 µM), 4.5%. Moreover, in [7], the insulin secretion stimulation is -1.7% (inactive). The viability decrease in assay [8] is 42.4% (inactive). In addition, the tube area decrease in [9] is 102% (active). The GLP1 secretion stimulation in assay [10] was 0.9% (inactive). Besides, the inhibition of viability in [11] is 32.5% (inactive). Moreover, the viability decrease (inhibition) in [12] is 107% (active); in assay [13] it was 79.1% (active). For the same compound, the fold change in assay [15] (setting [20]) is 0.867 (inactive); in [15] (setting [21]) it was 2.26. The cell count in [15] (setting [22]) amounted to 7850; in [15] (setting [23]) it was 9060. Besides, the remaining NAD in [16] is 10 nM (inactive). Moreover, the luciferase signal in assay [17] is 48 AU (inactive). Besides, the log fold change Tl+ flux in assay [18] was 0.0597 (inactive).
Turning to `COc1cc([C@@H]2c3cc4c(cc3[C@H](O)[C@H]3COC(=O)[C@H]23)OCO4)cc(OC)c1OC`, in assay [1], the parasite load remaining was 94.8% (inactive) and 112% (inactive) and 73% (inactive). Further, the viability in [1] is 107% and 103% and 113%. For the same compound, the fluorescence ratio in assay [2] was 1.01 (inactive); in assay [5] it was 1.03 (inactive). Also, the inhibition in [3] was -0.45% (inactive); in [4], 1.05% (inactive); in assay [14], 10.7% (inactive). The nuclear beta-catenin stimulation in assay [6] (at 10 µM) was 81% (active); in [6] (stimulation, at 2 µM), 77%. Further, in assay [7], the insulin secretion stimulation is 1.25% (inactive). Moreover, the viability decrease in [8] is 102% (active). For the same compound, in [9], the tube area decrease is 109% (active). Further, in assay [10], the GLP1 secretion stimulation was 2% (inactive). Further, the inhibition of viability in assay [11] was 73.1% (active). Further, the viability decrease (inhibition) is 49.9% (inactive) in assay [12] and 64% (active) in [13]. Further, the fold change is 1.05 (inactive) and 1.04 (inactive) and 0.981 (inactive) in [15] (setting [20]); 0.525 and 0.993 and 1.97 in assay [15] (setting [21]). Also, the cell count was 2300 and 1910 and 1870 in assay [15] (setting [22]); 2200 and 1830 and 1900 in assay [15] (setting [23]). For the same compound, the z-score was -2.59 (inactive) in assay [19] (MELAS cybrid survival, CellTiter-Glo 48 h, stronger effect = higher value) and 1.94 in assay [19] (Rieske KO mouse fibroblast survival, CellTiter-Glo 72 h). In addition, in assay [16], the remaining NAD is 10 nM (inactive). Further, the luciferase signal in [17] was 92 AU (inactive). Also, in [18], the log fold change Tl+ flux was 0.0196 (inactive).
For the compound `O[C@@H](c1cc(C(F)(F)F)nc2c(C(F)(F)F)cccc12)[C@H]1CCCCN1`, the parasite load remaining in assay [1] is -2.37% (inactive). Besides, in [1], the viability worked out at 0.505%. Also, the fluorescence ratio in assay [2] was 1.04 (inactive); in assay [5], 0.96 (inactive). Further, the inhibition in [3] was -7.73% (inactive); in [4], -2% (inactive); in assay [14], 5.27% (inactive). The nuclear beta-catenin stimulation in [6] (at 10 µM) was 45% (active); in [6] (stimulation, at 2 µM), 3.3%. In addition, the insulin secretion stimulation in [7] was 6.3% (inactive). For the same compound, the viability decrease in assay [8] is 99.1% (active). Further, in assay [9], the tube area decrease is 108% (active). In assay [10], the GLP1 secretion stimulation is -1.8% (inactive). The inhibition of viability in assay [11] was 99% (active). In addition, the viability decrease (inhibition) in [12] is 102% (active); in assay [13], 101% (active). Also, the fold change in [15] (setting [20]) was 1.59 (inactive); in assay [15] (setting [21]) it was 0.276. Moreover, the cell count stood at 950 in assay [15] (setting [22]) and 597 in assay [15] (setting [23]). Moreover, the remaining NAD in assay [16] is 10 nM (inactive). Moreover, the luciferase signal in assay [17] was 64 AU (inactive). For the same compound, the log fold change Tl+ flux in assay [18] was 0.333 (active).

These data come from PubChem BioAssay.
